In PubChem BioAssay AID1159580 (chemical genetic matrix, 2015):
Values joined by “and” are separate entries in the source; they are usually repeats but may differ in a detail not shown here. Equal entries are not always repeated. Hit rate of the full screen: of about 5,500 compounds, about 2,000 (36%) were called active. Another 18% or so got no clear call; they are omitted. Cut-off read from the data, not from the text of the source: active = normalized growth mostly below about 0.91 (no sharp cut-off); inconclusive = no clear call, values can overlap the other calls; inactive = mostly above about 0.92. This is one part of the list.

Assay: chemical genetic growth profiling, strain panel (AID 1159580);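 note: tested at 20 µM; growth read once vehicle control cultures reached saturation at 30 °C; 1 = growth at the plate median or of vehicle wells; lower values mean less growth of the strain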
Settings: S. cerevisiae deletion strains, growth OD

Measured: normalized growth

Cc1cc(=O)[nH]c(=S)[nH]1
inactive: locus YAL013W, strain DEP1, hits give low values 1.01 | locus YAL021C, strain ccr4, hits give low values 0.956 | locus YAL026C, strain drs2, hits give low values 0.974 | locus YAL030W, strain snc1, hits give low values 0.98 | locus YBL061C, strain skt5, hits give low values 0.987 | locus YBR009C, strain hhf1, hits give low values 0.954 | locus YBR021W, strain FUR4, hits give low values 0.986 | locus YBR023C, strain chs3, hits give low values 0.977 | locus YBR171W, strain sec66, hits give low values 0.987 | locus YBR229C, strain ROT2, hits give low values 1.01 | locus YBR231C, strain swc5, hits give low values 0.989 | locus YBR279W, strain paf1, hits give low values 0.973 | locus YCL011C, strain gbp2, hits give low values 0.964 | locus YCL016C, strain dcc1, hits give low values 0.96 | locus YCL029C, strain bik1, hits give low values 1.02 | locus YCL061C, strain MRC1, hits give low values 0.926 | locus YCL069W, strain vba3, hits give low values 0.97 | locus YCR088W, strain abp1, hits give low values 0.978 | locus YDL005C, strain med2, hits give low values 0.97 | locus YDL035C, strain GPR1, hits give low values 0.993 | locus YDL040C, strain nat1, hits give low values 0.977 | locus YDL074C, strain BRE1, hits give low values 1.03 | locus YDL101C, strain DUN1, hits give low values 1.03 | locus YDL134C, strain PPH21, hits give low values 1 | locus YDL185W, strain tfp1, hits give low values 1.02 | locus YDL192W, strain arf1, hits give low values 1 | locus YDR001C, strain nth1, hits give low values 0.972 | locus YDR069C, strain doa4, hits give low values 0.982 | locus YDR101C, strain arx1, hits give low values 0.998 | locus YDR137W, strain rgp1, hits give low values 0.958 | locus YDR150W, strain NUM1, hits give low values 1.01 | locus YDR159W, strain sac3, hits give low values 0.937 | locus YDR162C, strain NBP2, hits give low values 1.01 | locus YDR195W, strain ref2 0.948 | locus YDR297W, strain sur2, hits give low values 0.963 | locus YDR318W, strain mcm21, hits give low values 1.03 | locus YDR334W, strain swr1, hits give low values 0.973 | locus YDR335W, strain msn5, hits give low values 0.968 | locus YDR388W, hits give low values 1.01 | locus YDR392W, strain spt3, hits give low values 0.929 | locus YDR502C, strain sam2, hits give low values 0.999 | locus YEL003W, strain gim4, hits give low values 0.965 | locus YEL037C, strain rad23, hits give low values 0.98 | locus YEL061C, strain CIN8 (second series), hits give low values 0.973 | locus YEL061C, strain CIN8, hits give low values 1 | locus YER015W, strain faa2, hits give low values 0.989 | locus YER016W, strain bim1, hits give low values 0.938 | locus YER110C, hits give low values 1.01 | locus YER111C, strain swi4, hits give low values 0.976 | locus YER155C, strain BEM2 (second series), hits give low values 1.01 | locus YER155C, strain BEM2, hits give low values 1.01 | locus YER167W, strain BCK2, hits give low values 0.996 | locus YFR010W, strain ubp6, hits give low values 0.97 | locus YGL078C, strain dbp3, hits give low values 0.991 | locus YGL086W, strain mad1, hits give low values 1 | locus YGL167C, strain pmr1, hits give low values 0.968 | locus YGL173C, strain kem1, hits give low values 0.968 | locus YGL227W, strain vid30, hits give low values 0.986 | locus YGL240W, strain doc1, hits give low values 0.988 | locus YGL248W, strain PDE1, hits give low values 1.01 | locus YGL253W, strain hxk2, hits give low values 0.949 | locus YGR078C, strain PAC10, hits give low values 1.02 | locus YGR135W, strain pre9, hits give low values 1 | locus YGR229C, strain SMI1, hits give low values 1.01 | locus YGR252W, strain gcn5, hits give low values 0.978 | locus YHR013C, strain ard1, hits give low values 0.914 | locus YHR027C, strain rpn1, hits give low values 0.965 | locus YHR030C, strain SLT2, hits give low values 1.01 and 1.08 | locus YHR079C, strain IRE1 (second series), hits give low values 1.01 | locus YHR079C, strain IRE1, hits give low values 1.05 | locus YHR094C, strain hxt1, hits give low values 1.01 | locus YHR129C, strain ARP1, hits give low values 1.02 | locus YHR142W, strain chs7, hits give low values 0.952 | locus YHR200W, strain rpn10, hits give low values 1 | locus YIL066C, strain RNR3, hits give low values 1.01 | locus YIL073C, strain SPO22, hits give low values 1.04 | locus YIL125W, strain kgd1, hits give low values 1 | locus YIR030C, strain dcg1, hits give low values 1 | locus YJL092W, strain hpr5, hits give low values 0.987 | locus YJL095W, strain BCK1 (second series), hits give low values 0.978 | locus YJL095W, strain BCK1, hits give low values 1.04 | locus YJL115W, strain asf1, hits give low values 0.97 | locus YJL129C, strain trk1, hits give low values 0.971 | locus YJL134W, strain LCB3, hits give low values 1.01 | locus YJL154C, strain vps35, hits give low values 0.972 | locus YJL164C, strain tpk1, hits give low values 0.947 | locus YJL166W, strain qcr8, hits give low values 0.976 | locus YJL168C, strain set2, hits give low values 1.01 | locus YJL187C, strain SWE1 (second series), hits give low values 1.03 | locus YJL187C, strain SWE1, hits give low values 0.976 | locus YJR043C, strain POL32, hits give low values 1.02 | locus YJR066W, strain TOR1, hits give low values 0.996
